Test [1] can be described thus: qHTS assay to test for compound auto fluorescence at 535 nm (green) in HEK293 cells (AID 720680). A general note: Quantitative high-throughput screening tests each substance at several concentrations.
Test [2] can be described thus: qHTS assay to test for compound auto fluorescence at 460 nm (blue) in HEK293 cell free culture (AID 720681). Summed up: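 Test compounds were pinned into cell-free culture medium (DMEM with 10% FBS) and fluorescence was read directly at Ex/Em 405/460 nm. Signals were expressed as fluorescence equivalents of triamterene, with DMSO vehicle as control.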
Test [3] in a line: qHTS assay to test for compound auto fluorescence at 535 nm (green) in HEK293 cell free culture (AID 720682). In short, it runs like this:
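No cells present: wells hold DMEM supplemented with 10% FBS, into which compound or vehicle is pinned. Green emission is then recorded (485 nm excitation, 535 nm emission) and scaled to fluorescein.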

Test [4] can be described thus: qHTS assay to test for compound auto fluorescence at 590 nm (red) in HEK293 cell free culture (AID 720683). Summed up: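 Tox21 10K library compounds were pinned into cell-free DMEM with 10% FBS and fluorescence was read at excitation 540 nm. Activity is expressed as Rose Bengal sodium equivalency.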
Test [5] in a line: qHTS assay to test for compound auto fluorescence at 460 nm (blue) in HepG2 cell free culture (AID 720685). Summed up:
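Compound (23 nL) or DMSO pinned into cell-free MEM with 10% FBS; blue fluorescence read at 405/460 nm excitation/emission, expressed as auto-fluorescence equivalency to triamterene.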

Test [6] can be described thus: qHTS assay to test for compound auto fluorescence at 535 nm (green) in HepG2 cell free culture (AID 720686).
The nature of test [7]: qHTS assay to test for compound auto fluorescence at 460 nm (blue) in HepG2 cells (AID 720687). Summed up: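 Cells (2,000/well in MEM with 10% FBS) attached overnight at 37 C, then were exposed to compound or DMSO for 1 hr at 37 C, 5% CO2. Fluorescence read at Ex/Em 405/460 nm, expressed as triamterene-equivalent signal.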
Test [8] addresses Glucocorticoid receptor (Homo sapiens) (UniProt P04150). The test can be described thus: qHTS assay to identify small molecule agonists of the glucocorticoid receptor (GR) signaling pathway (AID 720691; active means well fitted activation curve with a large enough effect in the signal ratio in the repeat runs, not every such curve was filed as active; the % refers to the signal ratio). Summed up: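 Beta-lactamase reporter activity, read as fluorescence intensity, was measured in GR-bla HeLa cells exposed to compounds for 18 h at 37 C and then loaded with LiveBLAzer B/G FRET substrate for 2 h at room temperature.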

Test [9] can be described thus: qHTS assay to identify small molecule antagonists of the glucocorticoid receptor (GR) signaling pathway - cell viability counter screen (AID 720693). Further: nearly all actives have a fitted effect of over 55% in size.
Test [10] can be described thus: qHTS assay for identifying genotoxic compounds that show differential cytotoxicity against isogenic chicken DT40 cell lines with known DNA damage response pathways - wild type cell line (AID 743012). Further: nearly all actives have a fitted effect of over 60% in size. Summed up: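 Quantitative HTS on parental DT40 cells: 40 h compound treatment at 37 C/5% CO2, with viability then determined by CellTiter-Glo luminescence. Values serve as the DNA repair-proficient reference for differential cytotoxicity.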

Test [11] in a line: qHTS assay for identifying genotoxic compounds that show differential cytotoxicity against isogenic chicken DT40 cell lines with known DNA damage response pathways - Rev3 mutant cell line (AID 743014). Further: nearly all actives have a fitted effect of over 55% in size. Further: potency means the concentration at half of the fitted maximal effect.
Test [12] in a line: qHTS assay for identifying genotoxic compounds that show differential cytotoxicity against isogenic chicken DT40 cell lines with known DNA damage response pathways - Rad54/Ku70 mutant cell line (AID 743015). Further: nearly all actives have a fitted effect of over 60% in size. Further: potency means the concentration at half of the fitted maximal effect.
Test [13] can be described thus: qHTS assay to identify small molecule antagonists of the androgen receptor (AR) signaling pathway - cell viability counter screen (AID 743033; further: nearly all actives have a fitted effect of over 45% in size).
Test [14] addresses Androgen receptor (Homo sapiens) (UniProt P10275). As to the kind of experiment: qHTS assay to identify small molecule antagonists of the androgen receptor (AR) signaling pathway (AID 743035; active means well fitted inhibition curve with a large enough effect in the signal ratio in the repeat runs, not every such curve was filed as active; the % refers to the signal ratio). Summed up:
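Cell line: GeneBLAzer AR-UAS-bla GripTite (HEK293). Stimulus: R1881 added after compound. Exposure: 16 h, 37C, 5% CO2. Readout: LiveBLAzer B/G FRET fluorescence after 2 h at room temperature.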

Test [15] shares this target. As to the kind of experiment: qHTS assay to identify small molecule agonists of the androgen receptor (AR) signaling pathway (AID 743036; active means well fitted activation curve with a large enough effect in the signal ratio in the repeat runs, with a control signal flat, not every such curve was filed as active; the % refers to the signal ratio). Summed up:
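Quantitative HTS of the Tox21 10K library in HEK293 cells bearing a stably integrated UAS-controlled beta-lactamase reporter. Compound exposure lasted 16 h at 37C. Reporter activity was detected by FRET substrate fluorescence after 2 h at room temperature.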

The target is the same in test [16]. As to the kind of experiment: qHTS assay to identify small molecule agonists of the androgen receptor (AR) signaling pathway using the MDA cell line (AID 743040; further: nearly all actives have a fitted effect of over 20% in size). In short, it runs like this: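 Luminescence from ONE-Glo, read after 30 min at room temperature, reflects MMTV-driven luciferase in MDA-kb2 cells (AR- and GR-responsive). Treatment lasted 16 h at 37C, 0% CO2.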

Test [17] in a line: qHTS assay to identify small molecule antagonists of the androgen receptor (AR) signaling pathway using the MDA cell line - cell viability counter screen (AID 743041; further: nearly all actives have a fitted effect of over 45% in size). In short, it runs like this:
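Viability counter screen run alongside the AR antagonist reporter: cells seeded 5 h before compound, R1881 added, 16 h incubation at 37C without CO2, fluorescent CellTiter-Fluor signal quantified.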

Test [18] deals with Androgen receptor (Homo sapiens) (UniProt P10275). The test can be described thus: qHTS assay to identify small molecule antagonists of the androgen receptor (AR) signaling pathway using the MDA cell line (AID 743042; further: nearly all actives have a fitted effect of over 55% in size). Summed up: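 MDA-kb2 cells (human breast carcinoma, stably carrying an MMTV-luciferase reporter responsive to AR and GR) were plated at 3,000 cells/well and preincubated 5 hr at 37C, then given compound plus R1881 agonist for 16 h. ONE-Glo luminescence was read.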
Sequence of Androgen receptor (Homo sapiens) (P10275 whole entry, looked up): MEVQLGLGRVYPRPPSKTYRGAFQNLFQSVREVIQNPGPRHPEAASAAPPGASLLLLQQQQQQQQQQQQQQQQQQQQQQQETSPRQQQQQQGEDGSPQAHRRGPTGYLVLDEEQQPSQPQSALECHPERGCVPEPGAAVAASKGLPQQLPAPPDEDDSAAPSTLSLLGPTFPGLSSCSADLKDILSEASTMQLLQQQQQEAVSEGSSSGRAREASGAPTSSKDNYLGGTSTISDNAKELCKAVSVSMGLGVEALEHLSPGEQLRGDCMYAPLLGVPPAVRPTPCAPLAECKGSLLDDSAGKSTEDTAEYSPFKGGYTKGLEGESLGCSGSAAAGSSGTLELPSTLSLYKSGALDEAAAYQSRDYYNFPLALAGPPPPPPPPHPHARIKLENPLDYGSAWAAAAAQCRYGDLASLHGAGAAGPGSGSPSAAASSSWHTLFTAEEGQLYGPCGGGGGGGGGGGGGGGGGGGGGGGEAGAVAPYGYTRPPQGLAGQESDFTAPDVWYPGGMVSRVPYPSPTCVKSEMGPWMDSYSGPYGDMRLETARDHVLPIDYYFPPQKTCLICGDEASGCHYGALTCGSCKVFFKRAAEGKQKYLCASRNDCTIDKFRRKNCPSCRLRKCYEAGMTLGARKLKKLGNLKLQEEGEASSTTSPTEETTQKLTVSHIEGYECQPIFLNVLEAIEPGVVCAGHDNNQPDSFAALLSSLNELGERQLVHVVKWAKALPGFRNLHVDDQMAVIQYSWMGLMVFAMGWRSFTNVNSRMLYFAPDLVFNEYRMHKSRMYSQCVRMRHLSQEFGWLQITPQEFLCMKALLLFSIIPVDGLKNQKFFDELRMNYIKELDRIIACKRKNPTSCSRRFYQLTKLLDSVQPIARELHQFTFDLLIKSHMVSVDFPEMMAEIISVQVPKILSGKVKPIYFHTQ

The nature of test [19]: qHTS assay to test for compound auto fluorescence at 590 nm (red) in HepG2 cell free culture (AID 720684). In short, it runs like this:
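Measured in medium alone (MEM containing 10% FBS) following pintool addition of compound; emission at 590 nm with 540 nm excitation, referenced to Rose Bengal sodium.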

In test [20] the target is Glucocorticoid receptor (Homo sapiens) (UniProt P04150). The test can be described thus: qHTS assay to identify small molecule antagonists of the glucocorticoid receptor (GR) signaling pathway (AID 720692; active means well fitted inhibition curve with a large enough effect in the signal ratio in the repeat runs, not every such curve was filed as active; the % refers to the signal ratio). In short, it runs like this: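 Fluorescence from cleaved LiveBLAzer B/G FRET substrate reports GRE-driven beta-lactamase in HeLa cells; compounds are tested against 5 nM dexamethasone (final) over 18 h at 37 C, substrate incubation 2 h at room temperature.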
Sequence of Glucocorticoid receptor (Homo sapiens) (P04150 whole entry, looked up): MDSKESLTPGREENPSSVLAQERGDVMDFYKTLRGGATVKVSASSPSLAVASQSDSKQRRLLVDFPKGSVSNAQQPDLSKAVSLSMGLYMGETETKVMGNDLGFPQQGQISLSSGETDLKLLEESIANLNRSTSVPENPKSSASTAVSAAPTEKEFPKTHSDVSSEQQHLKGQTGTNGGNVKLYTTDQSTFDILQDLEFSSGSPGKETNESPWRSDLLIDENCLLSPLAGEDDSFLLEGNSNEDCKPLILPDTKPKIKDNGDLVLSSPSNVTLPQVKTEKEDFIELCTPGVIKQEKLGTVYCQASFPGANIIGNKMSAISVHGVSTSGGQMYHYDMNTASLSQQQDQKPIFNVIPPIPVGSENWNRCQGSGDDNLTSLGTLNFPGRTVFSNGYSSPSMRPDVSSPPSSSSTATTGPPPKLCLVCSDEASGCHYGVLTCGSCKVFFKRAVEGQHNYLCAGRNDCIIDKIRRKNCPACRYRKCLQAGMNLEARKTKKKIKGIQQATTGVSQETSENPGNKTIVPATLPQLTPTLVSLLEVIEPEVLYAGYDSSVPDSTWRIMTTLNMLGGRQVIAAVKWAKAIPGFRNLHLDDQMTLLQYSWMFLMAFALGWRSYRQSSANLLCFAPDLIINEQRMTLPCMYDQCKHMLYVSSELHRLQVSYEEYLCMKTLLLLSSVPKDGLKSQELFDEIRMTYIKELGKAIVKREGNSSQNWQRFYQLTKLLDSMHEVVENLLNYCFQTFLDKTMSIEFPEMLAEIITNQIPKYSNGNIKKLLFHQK

Values without a mark were called inactive. Results filed as inconclusive are left out. The source made the active and inactive calls. Unless noted, the call rests on the fitted dose curve; in most records, active means well fitted curve in the direction sought with a large enough effect in the repeat runs; inconclusive means weak or mixed curves; inactive means no such curve, though single readings can be large; an effect the other way counts as inactive or inconclusive.

On to `CC(C)c1ccc2cc(C(C)C)ccc2c1`, for which the call in test [1], in test [2], in test [3], in test [4], in test [5] and in [6] was inactive. In addition, the outcome in [7], in test [9], in test [15] and in test [16] was inactive. Further, the Potency entry in test [8], in test [10], in test [11], in test [12], in test [13] and in [14] was “inactive” throughout. For the same compound, the Potency result in test [17] and in test [18] was “inactive” throughout.
With `CCOC(=O)[C@H](CCc1ccccc1)N[C@@H](C)C(=O)N1C(=O)N(C)C[C@H]1C(=O)O`, the outcome in test [1], in test [2], in test [3], in test [4], in test [5] and in test [6] was inactive. The outcome in [7] was inactive. Besides, the Potency result in test [10], in test [12] and in test [13] was “inactive” in each case.
For `C#CC(C)N(C)C(=O)Nc1ccc(Cl)cc1` (stereo unspecified), the outcome in test [1], in [2], in test [3], in [4], in test [5] and in [6] was inactive. For the same compound, the outcome in [7], in test [9], in [15] and in [16] was inactive. The Potency entry in [13], in [17] and in test [18] was “inactive” throughout.
Regarding `Cc1cc(C(C)(C)C)c(O)c(C)c1CC1=NCCN1`, the result in test [1], in test [2], in test [3], in [4], in test [5] and in [6] was inactive. For the same compound, the result in test [7], in [9], in test [15] and in test [16] was inactive. Moreover, the Potency entry in [8], in [11], in test [14], in test [17] and in [18] was “inactive” throughout.
Regarding `CCOC(=O)CC(=O)c1ccccc1`, the outcome in test [2], in test [3], in test [4], in test [19], in test [5] and in test [6] was inactive. The outcome in [7], in test [20] and in test [9] was inactive. For the same compound, the Potency result in test [8], in [10], in test [12] and in test [13] was “inactive” throughout.
With `N[C@@H](CCC(=O)Nc1ccc([N+](=O)[O-])cc1)C(=O)O`, the compound was classed as inactive in test [1], in [2], in test [3], in test [4], in test [5] and in [6]. Moreover, the compound was classed as inactive in [7], in test [20], in test [9], in [15] and in test [16]. Further, the Potency entry in [8], in test [11], in [13], in [14] and in test [18] was “inactive” each time.
On to `CC(=O)Nc1cccc(C)c1`, for which the call in [2], in test [3], in test [4], in test [19], in test [5] and in test [6] was inactive. Further, the result in [7], in [20] and in test [9] was inactive. The Potency result in test [8], in [10], in test [11], in [12], in test [13] and in [17] was “inactive” in each case.
On to `N#Cc1ccc(C(=O)O)cc1`, for which the result in test [1], in [2], in test [3], in test [4], in [5] and in [6] was inactive. Besides, the result in [7], in [9], in test [15] and in test [16] was inactive. The Potency was 30.6 µM (active) in test [11] and 61.1 µM (active) in test [12]. The Potency result in test [13], in [14], in test [17] and in test [18] was “inactive” in each case.
For `NS(=O)(=O)c1ccc(NC(=O)CCC(=O)O)cc1`, the outcome in test [1], in [2], in test [3], in [4], in [5] and in [6] was inactive. Further, the compound was called inactive in [7], in [20] and in test [9]. In addition, the Potency entry in test [8], in [10], in test [11], in [12], in test [13] and in [17] was “inactive” in each case.
